Records with an inconclusive call do not appear. The source made the active and inactive calls. Unless noted, calls follow the shape of the dose curve; as a rule, active = well fitted curve in the direction sought with a large enough effect in the repeat runs; inconclusive = weak or mixed curves; inactive = no such curve, though single readings can be large; an effect the other way counts as inactive or inconclusive.
Columns and labels:
[1] = A CellTox Green Cytotoxicity Assay to monitor cytotoxicity in HEK293 cells - 32 hour (AID 1224881); also: nearly all actives have a fitted effect of over 40% in size; also: potency is read from the fitted curve at half-maximal effect
How it was run: (§1)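 Cells (HEK293, 600/well) and dye reagent are dispensed together. After 5 h at 37 C, 23 nL compound is pinned in. Plates stay at 37 C for 40 h with fluorescence read at 0h, 8h, 16h, 24h, 32h and 40h.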

[2] = A CellTox Green Cytotoxicity Assay to monitor cytotoxicity in HepG2 cells - 0 hour (AID 1224882); also: nearly all actives have a fitted effect of over 35% in size
How it was run: (§2)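 Cells and non-lytic dye reagent are dispensed together (600 HepG2 cells/well) and incubated 5 h before DMSO compound transfer. Kinetic fluorescence is then recorded in the same wells during 40 h at 37 C.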

[3] = A CellTox Green Cytotoxicity Assay to monitor cytotoxicity in HepG2 cells - 32 hour (AID 1224883); also: nearly all actives have a fitted effect of over 50% in size; also: potency is read from the fitted curve at half-maximal effect
How it was run: as §2

[4] = A CellTox Green Cytotoxicity Assay to monitor cytotoxicity in HEK293 cells - 8 hour (AID 1224884); also: nearly all actives have a fitted effect of over 35% in size; also: potency is read from the fitted curve at half-maximal effect
How it was run: as §1

[5] = qHTS RealTime-Glo MT Cell Viability Assay in HepG2 cells - 16 hour (AID 1224885); also: nearly all actives have a fitted effect of over 50% in size; also: potency is read from the fitted curve at half-maximal effect
How it was run: (§3)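 Viability was tracked continuously by NanoLuc luminescence from prosubstrate reduced by living HepG2 cells, at successive time points over 40 h of compound exposure. Cells with reagent were preincubated 5 h at 37 °C before compound addition.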

[6] = qHTS RealTime-Glo MT Cell Viability Assay in HEK293 cells - 24 hour (AID 1224886); also: nearly all actives have a fitted effect of over 50% in size; also: potency is read from the fitted curve at half-maximal effect
How it was run: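 Viability tracked continuously by luminescence as live cells reduce a prosubstrate for NanoLuc; HEK293 cells preincubated 5 h, compound-treated at 37 C, and read at 0, 8, 16, 24, 32 and 40 h.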

[7] = qHTS RealTime-Glo MT Cell Viability Assay in HEK293 cells - 8 hour (AID 1224887); also: nearly all actives have a fitted effect of over 50% in size; also: potency is read from the fitted curve at half-maximal effect
How it was run: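 Real-time viability in HEK293: signal arises when living cells convert a prosubstrate for NanoLuc in the medium, so luminescence tracks viable cell number. Compound (23 nL, DMSO) added 5 h post-seeding; kinetic reads at 0–40 h, 37 C.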

[8] = A CellTox Green Cytotoxicity Assay to monitor cytotoxicity in HEK293 cells - 16 hour (AID 1224888); also: nearly all actives have a fitted effect of over 35% in size; also: potency is read from the fitted curve at half-maximal effect
How it was run: as §1

[9] = qHTS RealTime-Glo MT Cell Viability Assay in HepG2 cells - 0 hour (AID 1224889); also: nearly all actives have a fitted effect of over 50% in size; also: potency is read from the fitted curve at half-maximal effect
How it was run: as §3

[10] = A CellTox Green Cytotoxicity Assay to monitor cytotoxicity in HepG2 cells - 8 hour (AID 1224890); also: nearly all actives have a fitted effect of over 45% in size; also: potency is read from the fitted curve at half-maximal effect
How it was run: as §2

[11] = qHTS assay to identify small molecule antagonists of the estrogen receptor alpha (ER-alpha) signaling pathway using the BG1 cell line in the presence of 0.1 nM 17-beta-estradiol - cell viability counter screen (AID 1259241); also: nearly all actives have a fitted effect of over 40% in size; also: potency is read from the fitted curve at half-maximal effect
How it was run: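 Cells were plated and left 24 hr, compounds in DMSO were pinned in, 17beta-estradiol was added to 0.1 nM final, and after 22 hr CellTiter-Fluor reagent was added for 30 min before fluorescence was read.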

[12] = qHTS assay to identify small molecule antagonists of the androgen receptor (AR) signaling pathway using the MDA cell line in the presence of 0.5 nM R1881 - cell viability counter screen (AID 1259242); also: nearly all actives have a fitted effect of over 45% in size; also: potency is read from the fitted curve at half-maximal effect
How it was run: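 Steps: plate MDA-kb2 cells, rest 5 hr at 37C without CO2; pin in compounds in DMSO; add R1881 to 0.5 nM final; incubate 16 hr; add CellTiter-Fluor, 30 min; read fluorescence.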

[13] = target: Estrogen receptor (Homo sapiens) (UniProt P03372); experiment: qHTS assay to identify small molecule antagonists of the estrogen receptor alpha (ER-alpha) signaling pathway using the BG1 cell line in the presence of 0.1 nM 17-beta-estradiol (AID 1259244); also: nearly all actives have a fitted effect of over 50% in size; also: potency is read from the fitted curve at half-maximal effect
Chain of Estrogen receptor (Homo sapiens) (P03372 whole entry, looked up): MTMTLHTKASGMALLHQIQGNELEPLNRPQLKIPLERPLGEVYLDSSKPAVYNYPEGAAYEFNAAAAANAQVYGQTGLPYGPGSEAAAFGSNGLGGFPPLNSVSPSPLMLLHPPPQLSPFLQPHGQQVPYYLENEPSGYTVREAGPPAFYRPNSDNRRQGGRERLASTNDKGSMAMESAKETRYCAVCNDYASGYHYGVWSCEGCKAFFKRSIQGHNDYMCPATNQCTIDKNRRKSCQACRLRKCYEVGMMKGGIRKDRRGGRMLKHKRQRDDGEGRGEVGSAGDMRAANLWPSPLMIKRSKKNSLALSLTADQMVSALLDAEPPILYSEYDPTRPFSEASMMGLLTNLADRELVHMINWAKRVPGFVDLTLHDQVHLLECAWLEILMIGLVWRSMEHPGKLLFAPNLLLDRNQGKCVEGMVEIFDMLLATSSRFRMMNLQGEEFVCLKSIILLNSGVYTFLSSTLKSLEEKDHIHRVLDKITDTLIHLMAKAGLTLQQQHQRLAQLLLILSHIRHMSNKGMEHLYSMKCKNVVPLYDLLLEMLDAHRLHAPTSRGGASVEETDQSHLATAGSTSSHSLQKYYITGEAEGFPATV
How it was run: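 Antagonist mode: compounds in DMSO are pinned onto VM7Luc4E2 reporter cells, 0.1 nM final 17beta-estradiol is added, and after 22 h at 37C luciferase luminescence is measured with ONE-Glo.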

[14] = qHTS assay to identify small molecule HDAC inhibitors (AID 1259364); also: potency is read from the fitted curve at half-maximal effect;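 also: wild-type HCT-116 cells with endogenous class I/II HDAC activity; nearly all actives have a fitted effect of over 45% in size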
How it was run: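 Cells (HCT-116, wild type) are seeded at 1,500 per well, incubated overnight, treated with compound in DMSO for 2 hr, then developed with HDAC-Glo I/II reagent for 30 min at room temperature.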

[15] = qHTS assay to identify small molecule HDAC inhibitors - cell viability counter screen (AID 1259365); also: nearly all actives have a fitted effect of over 50% in size; also: potency is read from the fitted curve at half-maximal effect
How it was run: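 Counter screen in wild-type HCT-116 cells: compounds dissolved in DMSO are pin-transferred onto overnight-plated cells and left 2hr at 37C. ATP-based CellTiter-Glo luminescence then measures viable cells.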

[16] = qHTS assay to identify small molecule agonists of the sonic hedgehog signaling (Shh) pathway - cell viability counter screen (AID 1259366); also: nearly all actives have a fitted effect of over 50% in size; also: potency is read from the fitted curve at half-maximal effect
How it was run: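 Cells are plated at 2,000 per well and left 4hr at 37C, 5% CO2 before compound addition. After 23hr of treatment, CellTiter-Fluor reagent is added for 1hr at 37C and fluorescence is measured.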

[17] = qHTS assay to identify small molecule antagonists of the sonic hedgehog signaling (Shh) pathway - cell viability counter screen (AID 1259367); also: nearly all actives have a fitted effect of over 55% in size; also: potency is read from the fitted curve at half-maximal effect
How it was run: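 Conditioned medium drove Shh signaling in 3T3 Gli1-Luc cells exposed to compounds at 37C and 5% CO2. Viability was determined from CellTiter-Fluor fluorescence, with reagent incubated 1 hr after 23 hr of treatment.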

[18] = qHTS assay to identify small molecule agonists of the sonic hedgehog signaling (Shh) pathway (AID 1259368; calls by dose curve;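 also: NIH/3T3-derived 3T3Gli1-Luc cells carrying a stable Gli1-driven firefly luciferase reporter; series mostly up to about 92 µM; nearly all actives have a fitted effect of over 15% in size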)
How it was run: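 Cells of a mouse NIH/3T3 clone stably expressing luciferase under the Gli1 transcriptional response element are exposed to test chemicals for 24 hr at 37 C. Pathway activation is detected as a rise in luminescence.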

[19] = qHTS assay to identify small molecule phospholipidosis (PLD) inducers (AID 1259344; active = well fitted curve in the direction sought with a large enough effect; an effect the other way counts as inactive or inconclusive)
How it was run: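 After 4 h attachment on collagen I, HepG2 cells were dosed with compound alongside LipidTOX Red, kept 24 h at 37 C, fixed, and imaged for lamellar phospholipid pits.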
% is scaled to controls: 0 for no effect and ±100 for the full control effect.

N#Cc1sc2c(=O)c3ccccc3c(=O)c=2sc1C#N
inactive: Potency [2] | Potency [4] | Potency [18]
active: Potency [1] 13.8 µM | Potency [3] 13.8 µM | Potency [5] 9.77 µM | Potency [6] 15.5 µM | Potency [7] 6.92 µM | Potency [8] 43.6 µM | Potency [9] 21.9 µM | Potency [10] 54.9 µM | Potency [11] 5.45 µM | Potency [12] 13.7 µM | Potency [13] 2.43 µM | Potency [14] 27.3 µM | Potency [15] 30.6 µM | Potency [16] 8.63 µM | Potency [17] 9.69 µM

O=[N+]([O-])c1cc(C(F)(F)F)c(Cl)c([N+](=O)[O-])c1Nc1ncc(C(F)(F)F)cc1Cl
inactive: Potency [2] | Potency [9] | Potency [10] | Potency [14] | Potency [18]
active: Potency [1] 24.5 µM | Potency [3] 4.9 µM | Potency [4] 49 µM | Potency [5] 24.5 µM | Potency [6] 1.74 µM | Potency [7] 5.49 µM | Potency [8] 49 µM | Potency [11] 21.7 µM | Potency [12] 4.86 µM | Potency [13] 24.3 µM | Potency [15] 54.5 µM | Potency [16] 4.33 µM | Potency [17] 6.11 µM

CC(Cc1ccc(O)cc1)NCC(O)c1cc(O)cc(O)c1 (centres undefined)
inactive: Potency [1] | Potency [2] | Potency [3] | Potency [4] | Potency [5] | Potency [6] | Potency [7] | Potency [8] | Potency [9] | Potency [10] | Potency [11] | Potency [12] | Potency [13] | outcome [19] | Potency [14] | Potency [15] | Potency [18]
active: Potency [16] 8.41 µM | Potency [17] 10.6 µM

ClSC(Cl)(Cl)Cl
inactive: Potency [1] | Potency [2] | Potency [3] | Potency [4] | Potency [5] | Potency [6] | Potency [7] | Potency [8] | Potency [9] | Potency [10] | Potency [11] | Potency [12] | Potency [14] | Potency [15] | Potency [16] | Potency [17] | Potency [18]

OCC(Br)CBr (centres undefined)
inactive: Potency [1] | Potency [2] | Potency [3] | Potency [4] | Potency [5] | Potency [6] | Potency [7] | Potency [8] | Potency [9] | Potency [10] | Potency [11] | Potency [12] | Potency [13] | Potency [15] | Potency [16] | Potency [17] | Potency [18]

c1cc[n+]2c(c1)-c1cccc[n+]1CC2
active: Potency [11] 26.6 µM | Potency [13] 26.6 µM
inactive: Potency [1] | Potency [2] | Potency [3] | Potency [4] | Potency [5] | Potency [6] | Potency [7] | Potency [8] | Potency [9] | Potency [10] | Potency [12] | Potency [14] | Potency [15] | Potency [17] | Potency [18]

CC[N+]1(CC)CCC(OC(=O)C(O)(c2ccccc2)c2ccccc2)C1 (centres undefined)
inactive: Potency [1] | Potency [2] | Potency [3] | Potency [4] | Potency [5] | Potency [6] | Potency [7] | Potency [8] | Potency [9] | Potency [10] | Potency [11] | Potency [12] | Potency [13] | Potency [14] | Potency [15] | Potency [16] | Potency [17] | Potency [18]

O=c1[nH]c2cc(Cl)ccc2n1C1CCNCC1
inactive: Potency [1] | Potency [2] | Potency [3] | Potency [4] | Potency [5] | Potency [6] | Potency [7] | Potency [8] | Potency [9] | Potency [10] | Potency [11] | Potency [12] | Potency [13] | Potency [14] | Potency [15] | Potency [17] | Potency [18]

COc1cnc(OC)n2nc(NS(=O)(=O)c3c(OCC(F)F)cccc3C(F)(F)F)nc12
inactive: Potency [1] | Potency [2] | Potency [3] | Potency [4] | Potency [5] | Potency [6] | Potency [7] | Potency [8] | Potency [9] | Potency [10] | Potency [11] | Potency [12] | Potency [15] | Potency [16] | Potency [17] | Potency [18]

CCN(CC)Cc1nccn1-c1ccc([N+](=O)[O-])cc1C(=O)c1ccccc1Cl
inactive: Potency [1] | Potency [2] | Potency [3] | Potency [4] | Potency [5] | Potency [6] | Potency [7] | Potency [8] | Potency [9] | Potency [10] | Potency [11] | Potency [12] | PLD induction [19] 0.825% [at 7.66 µM] | Potency [15] | Potency [18]

COC(=O)/C=C(\C)OP(=O)(OC)OC
inactive: Potency [1] | Potency [2] | Potency [3] | Potency [4] | Potency [5] | Potency [6] | Potency [7] | Potency [8] | Potency [9] | Potency [10] | Potency [11] | Potency [12] | Potency [14] | Potency [15] | Potency [16] | Potency [17] | Potency [18]

CN/C(=N\[N+](=O)[O-])NCc1cnc(Cl)s1
inactive: Potency [1] | Potency [2] | Potency [3] | Potency [4] | Potency [5] | Potency [6] | Potency [7] | Potency [8] | Potency [9] | Potency [10] | Potency [11] | Potency [12] | Potency [13] | Potency [14] | Potency [15] | Potency [16] | Potency [17] | Potency [18]

Cc1nn(-c2cc(NS(C)(=O)=O)c(Cl)cc2Cl)c(=O)n1C(F)F
inactive: Potency [1] | Potency [2] | Potency [3] | Potency [4] | Potency [5] | Potency [6] | Potency [7] | Potency [8] | Potency [9] | Potency [10] | Potency [11] | Potency [12] | Potency [14] | Potency [15] | Potency [16] | Potency [17] | Potency [18]

From PubChem BioAssay (Tox21)
